Where “and” joins values, the source holds several entries; their conditions need not be identical. Equal entries are not always repeated.
Legend:
Experiment in all cases: growth inhibition (% activity, log2 RLU normalised to DMSO / staurosporine); higher = more growth inhibition
Details in all cases: 33 µM
DIPGX29 = tested on: DIPGX29 (H3.3 K27M diffuse intrinsic pontine glioma line)
Procedure, shortened: (§1)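 In triplicate, pHGG cell lines and H9-derived neural stem cells were treated for 7 days at 37 °C, 5% CO2 with approved drugs at a single final concentration of about 33 μM, added by pin tool. CellTiter-Glo luminescence, after log2 transformation, was normalised on each plate to % activity between solvent and positive control wells. Growth inhibition is reported as the median across replicates.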

DIPGX37 = tested on: DIPGX37 (H3.3 K27M diffuse intrinsic pontine glioma line)
Procedure, shortened: as §1

DIPGX7 = tested on: DIPGX7 (H3.3 K27M diffuse intrinsic pontine glioma line)
Procedure, shortened: as §1

DIPGX9 = tested on: DIPGX9 (diffuse intrinsic pontine glioma line)
Procedure, shortened: as §1

HGGX39 = tested on: HGGX39 (paediatric high-grade glioma line)
Procedure, shortened: as §1

HGGX6 = tested on: HGGX6 (H3.3 G34R paediatric high-grade glioma line)
Procedure, shortened: as §1

HNSC = tested on: HNSC
Procedure, shortened: as §1

SUDIPGIV = tested on: SUDIPGIV (diffuse intrinsic pontine glioma line)
Procedure, shortened: as §1

SUDIPGVI = tested on: SUDIPGVI (diffuse intrinsic pontine glioma line)
Procedure, shortened: as §1

SUDIPGXIII = tested on: SUDIPGXIII (diffuse intrinsic pontine glioma line)
Procedure, shortened: as §1

Compound | growth inhibition (DIPGX29) | growth inhibition (DIPGX37) | growth inhibition (DIPGX7) | growth inhibition (DIPGX9) | growth inhibition (HGGX39) | growth inhibition (HGGX6) | growth inhibition (HNSC) | growth inhibition (SUDIPGIV) | growth inhibition (SUDIPGVI) | growth inhibition (SUDIPGXIII)
N[C@H](C(=O)O)[C@H](O)c1ccc(O)c(O)c1 | -1.91% | -2.48% | -1.18% | -0.989% | -1.97% | -1.74% | -3.73% | -1.1% | -1.43% | -4.54%
CCC(=O)O[C@@H](O[P@](=O)(CCCCc1ccccc1)CC(=O)N1C[C@H](C2CCCCC2)C[C@H]1C(=O)O)C(C)C | 1.88% | 3.74% | 2.4% | 1.15% | 2.87% | 2.08% | 2.72% | 1.26% | 3.21% | -1.04%
CC(C)(Oc1ccc(CCNC(=O)c2ccc(Cl)cc2)cc1)C(=O)O | 1.81% | 2.31% | 1.05% | 0.682% | 1.23% | 1.74% | 1.59% | 0.843% | 2.49% | -16.6%
COc1ccc(CNc2nc(N3CCC[C@H]3CO)ncc2C(=O)NCc2ncccn2)cc1Cl | -1.4% | -6.17% | -0.329% | -0.502% | -0.964% | -0.0101% | -2.71% | -1.36% | -2.1% | -0.559%
O=P(O)(O)C(O)(Cc1cccnc1)P(=O)(O)O | 0.184% and -0.127% | -0.218% and -0.408% | 2.03% and 0.167% | 0.335% and 1.09% | 3.43% and 1.8% | 2.06% and -1.19% | 2.32% and -0.808% | -0.292% and 0.354% | -0.685% and 2.28% | -0.822% and -0.975%
CCN(CC)CCNC(=O)c1c(C)[nH]c(/C=C2\C(=O)Nc3ccc(F)cc32)c1C | 25.8% | 6.19% | 11.1% | 7.94% | 7.9% | 20.3% | 71.3% | -3.41% | 3.36% | -4.08%
[I-].[K+] | -0.931% | -0.668% | -0.00688% | -0.676% | 0.215% | -4.01% | 20.4% | -0.567% | -0.261% | -4.16%
CN(Cc1cc(Br)cc(Br)c1N)C1CCCCC1 | 2.48% | 1.22% | 4.28% | 3.08% | 5.14% | 1.81% | 7.22% | 3.97% | 3.03% | -1.94%
COc1cccc2c1C(=O)c1c(O)c3c(c(O)c1C2=O)C[C@@](O)(C(C)=O)C[C@@H]3O[C@H]1C[C@H](N)[C@H](O)[C@H](C)O1 | 55.5% | 56.5% | 54.9% | 43.6% | 53% | 56.3% | 62.2% | 57.2% | 46.8% | 66.3%
N[C@@H]1CONC1=O | 1.31% | -0.333% | 0.738% | 1.4% | 0.732% | 0.485% | -0.391% | -1.17% | 1.19% | 1.03%
CC(=O)Oc1cc(C(F)(F)F)ccc1C(=O)O | -1.87% | -1.02% | -1.55% | -0.552% | -0.882% | 0.0377% | -4.31% | -2.59% | -2.15% | -2.75%
CN1CCN(c2c(F)cc3c(=O)c(C(=O)O)cn4c3c2OCN4C)CC1 | 0.647% | 0.371% | 3.3% | 2.03% | 2.92% | 3.21% | 2.71% | 1.21% | 4.19% | -0.0388%
CC[C@H]1OC(=O)[C@H](C)[C@@H](O[C@H]2C[C@@](C)(OC)[C@@H](O)[C@H](C)O2)[C@H](C)[C@@H](O[C@@H]2O[C@H](C)C[C@H](N(C)C)[C@H]2O)[C@](C)(O)C[C@@H](C)C(=O)[C@H](C)[C@@H](O)[C@]1(C)O | 0.288% | -2.96% | 0.845% | 0.939% | 1.08% | -0.333% | 2.65% | 1.14% | 2.66% | -1.2%
Cc1cc(NS(=O)(=O)c2ccc(N)cc2)no1 | -4.18% | -1.05% | -1.62% | -1.67% | -2.37% | -4.13% | 1.76% | -3.28% | -3.16% | -0.124%
CN(C/C=C/C#CC(C)(C)C)Cc1cccc2ccccc12 | -0.633% and -1.72% | -0.939% and -0.818% | -1.38% and -1.19% | 0.275% and -0.829% | 1.78% and -1.01% | 0.104% and -1.17% | -0.321% and -4.36% | -0.307% and 0.598% | 1.93% and -1.67% | -1.07% and -1.51%
CCOC(=O)c1ncn2c1CN(C)C(=O)c1cc(F)ccc1-2 | 1.51% | 1.71% | 0.351% | 4.52% | 2.75% | 0.552% | 0.0947% | -1.75% | 2.57% | 2.26%
COC(=O)[C@H](c1ccccc1Cl)N1CCc2sccc2C1 | -1.33% | -0.314% | -0.551% | -0.762% | -0.681% | -0.144% | -2.08% | -1.84% | 0.653% | 1.29%
Cc1ccnc(NS(=O)(=O)c2ccc(N)cc2)n1 | 0.307% | 1.2% | -0.936% | 0.0876% | 1.13% | -0.277% | -0.552% | 0.606% | 0.117% | 1.12%
C=C[C@]1(C)C[C@@H](OC(=O)CS[C@@H]2C[C@H]3CC[C@@H](C2)N3C)[C@]2(C)[C@H](C)CC[C@]3(CCC(=O)[C@H]32)[C@@H](C)[C@@H]1O | 4.15% | 2.94% | 3.25% | 4.84% | 11.9% | 5.9% | 7.78% | 12% | 5.01% | 5.37%
O=C(O)CCCN1CCC(O[C@@H](c2ccc(Cl)cc2)c2ccccn2)CC1 | -0.326% | 0.504% | -0.839% | -1.86% | 0.636% | -0.646% | -1.58% | -0.161% | 0.268% | 0.355%
